D2 ag-1 – agonists of human D2 dopamine receptor (beta-arrestin). P14416. DiscoveRx PathHunter D2 beta-arrestin, luminescence, 90 min; 100% = 57 uM dopamine signal. activation, % (test concentration not listed). actives 0.084% (n = 360,000). AID 624465; in the data active = activation above about 40%
Target sequence (P14416 whole entry, looked up): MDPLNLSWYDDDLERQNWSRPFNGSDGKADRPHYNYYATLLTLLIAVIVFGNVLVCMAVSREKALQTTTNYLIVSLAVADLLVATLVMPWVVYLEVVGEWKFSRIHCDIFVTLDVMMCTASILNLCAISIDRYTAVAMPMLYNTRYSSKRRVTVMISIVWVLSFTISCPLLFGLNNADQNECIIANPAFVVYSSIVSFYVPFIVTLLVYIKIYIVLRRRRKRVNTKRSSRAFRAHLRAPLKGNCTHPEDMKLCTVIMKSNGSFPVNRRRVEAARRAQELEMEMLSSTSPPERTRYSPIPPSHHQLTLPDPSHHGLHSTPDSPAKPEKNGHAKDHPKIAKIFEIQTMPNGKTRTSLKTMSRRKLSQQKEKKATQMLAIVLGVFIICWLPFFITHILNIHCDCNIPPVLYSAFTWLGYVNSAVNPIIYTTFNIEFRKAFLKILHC
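DiscoveRx PathHunter D2 beta-arrestin cells (2,100/well) attached overnight, then compound-stimulated 90 min at 37 C in HBSS/10 mM HEPES/0.1% Tween-20 buffer; beta-galactosidase complementation read by luminescence after 1 h at ambient temperature. Dopamine 57 uM final (EC100) as control.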
D2 PAM-1 – human D2 receptor positive allosteric modulation; actives 0.23% (n = 360,000); DiscoveRx D2 beta-arrestin cells, luminescence, 90 min; 100% = 57 uM dopamine signal; potentiation, % (concentration not given with the values); in the data active = potentiation above about 50%
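PathHunter D2 cells, attached overnight at 37 deg C, received compound in DMSO plus dopamine at EC20 (50 nM final) for 90 min at 37 deg C. Beta-arrestin recruitment was read as luminescence after 1 h with detection reagent at ambient temperature.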
D2 ag-2 – agonists of human D2 dopamine receptor. HEK293 T-REx D2 cells, calcium flux agonist mode. activation, % at 2 µM. actives 0.53% (n = 340,000). AID 485358;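 active = activation over 3 SD above normal in the single-dose calcium agonist read, cut at about 30% in these data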; also: 0% is about no effect
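HEK293 Trex D2 cells, tetracycline-induced, o/n 30 C 5% CO2; no-wash Ca dye, RT 30–90 min; 10-cycle baseline, 23 nl cpd added, kinetic Ca read 180 s; agonist hits = positive Ca response.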
D2 PAM-2 – positively modulates the human D2 dopamine receptor allosterically. P14416. HEK293 T-REx D2, calcium flux, EC20 dopamine potentiation. potentiation, % at 10 µM. actives 0.34% (n = 340,000);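 active = potentiation over 3 SD above the plate norm, cut at about 30% in these data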; also: 0% is about no effect
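Using a no-wash calcium dye in inducible, force-coupled HEK293 Trex cells expressing D2, we tracked fluorescence each second for 180 s after compound, then for 180 s after EC20 dopamine to detect augmented signalling.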
D2 antag – D2 dopamine receptor (human) antagonism. AID 485344. HEK293 TREx D2 cells, calcium flux, dopamine EC80. P14416. actives 2% (n = 340,000). inhibition, % at 10 µM; in the data active = inhibition above about 30%; inactive = below that, where a call was filed; also: 0% is about no effect
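Compounds are added to dye-loaded, induced HEK293 T-REx cells coupled to calcium release via D2; after a 3 min kinetic read an EC80 dopamine stimulus is given and fluorescence is recorded for 3 more min.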
Active calls of the source: *; ? = inconclusive; . = not tested or not shown; ! = not confirmed by another sample. Most compounds without a hit are left out; they make up all but 2.4% or so of the library.

SMILES	D2 ag-1	D2 PAM-1	D2 ag-2	D2 PAM-2	D2 antag
CCOC(=O)c1ccccc1NC1(c2ccc(OC)cc2)C(=O)c2ccccc2C1=O	.	.	1	-7	.
COc1ccc(-c2cc(C(F)(F)F)n3nc(C(=O)NCC45CC6CC(CC(C6)C4)C5)cc3n2)cc1	.	.	-1	16	.
CCOc1ccccc1-c1noc(CSc2nnc(-c3ccccc3)n2-c2ccc(F)cc2)n1	.	.	-1	10	.
O=C(Cc1ccc([N+](=O)[O-])cc1)Nc1ccc(Cl)cc1	13	-9	2	-16	15
COc1ccc(C(=O)n2nc(-c3ccco3)nc2NCc2cccs2)cc1OC	.	.	5	17	.
Cc1cc(C)c(C)c(OCCCCN2CCCCC2)c1	6	-26	0	-36	55*
CCNC(=O)CC1C(=O)N(CC)C(=S)N1NC(=O)c1ccc(Cl)cc1 (centres undefined)	-2	-8	0	2	-8
Cc1ccccc1-n1cc(CNCc2c(C(=O)N(C)C)nc3ccc(Cl)cn23)cn1	-5	-25	0	-1	1
O=C(N/N=C/c1cc(Br)c(Br)o1)c1cc2ccccc2o1	6	-37	0	-24	33*
O=c1c2c([N+](=O)[O-])cc([N+](=O)[O-])cc2sn1Cc1ccccc1	-7	8	.	.	.
COC(=O)C1=CO[C@@H](C)[C@H]2CN3CCc4c([nH]c5ccccc45)[C@@H]3C[C@H]12	-7	-37	0	-23	71*
COc1ccc(-n2nc(C(=O)N3CCN(c4ccc(F)cc4)CC3)c3ccccc3c2=O)c(OC)c1	-1	-5	9	-15	34*
Cc1ccc(C(=O)O/N=C/c2c(Cl)n(C)c3ccccc23)cc1	2	-12	-1	-1	5
COc1ccc(CCNC(=O)c2ccc3c(c2)N(Cc2c(F)cccc2Cl)C(=O)CS3)cc1OC	.	.	0	-6	.
CCCCN(C)C(=O)c1cccc(OC2CCN(CC(C)(C)C)CC2)c1	0	-2	1	-1	67*
OC1(c2ccc3c(c2)OCO3)CCN(Cc2ccc(F)cc2)CC1	-6	-40	2	-22	73*
CCN(C(=O)N(CC)c1ccccc1)c1ccccc1	5	0	-1	-10	43*
COc1ccc(S(=O)(=O)Nc2ccc(S(=O)(=O)Nc3nccs3)cc2)cc1	-2	1	0	-1	50*
COc1cc(CN2CCCCCC2)cc(OC)c1O	5	-4	0	2	9
COc1ccc(OC)c(/C=N/NC(=O)CCCC(=O)Nc2cccc(Br)c2)c1	-2	-12	1	-4	68*
C/C(=C\c1ccccc1)CN1CCN(c2ccccc2)CC1	?	1	0	-6	-6
COC(=O)c1ccc2c(C)c(C(C)(C)O)[nH]c2c1	3	3	0	-9	45*
c1ccc(CN2CCN(c3ncccn3)CC2)nc1	.	.	48*	-22	37*
COc1cc(NC(=O)c2ccc3c(c2)OCO3)ccc1NC(=O)C(C)C	-5	-6	-1	-2	64*
CC(C)(C)c1ccc(OC(=O)N2CCOCC2)cc1	3	-3	0	-5	32*
SMILES	D2 ag-1	D2 PAM-1	D2 ag-2	D2 PAM-2	D2 antag
COc1cc(CNCCCN2CCOCC2)ccc1OCC(=O)NC(C)(C)C	-2	-3	9	2	1
Cc1ccc(C(C)C)c(OCCCNCc2cccnc2)c1	-3	-23	-1	-12	10
CC1CCC(NC(=O)CN2CCC(n3nnc4cc(F)ccc43)CC2)CC1 (centres undefined)	-2	-39	1	-23	41*
CS(=O)(=O)Nc1nc2n(n1)C(c1ccccc1)C=C(c1ccc(Br)cc1)N2 (centres undefined)	?	75*	2	-6	-5
C/C(CC(=O)N1CCN(C=O)CC1)=N\NC(=O)c1cc2ccccc2cc1O	-6	51*	0	-10	7
O=C(Nc1cccc(F)c1)c1oc2ccccc2c1NC(=O)C12CC3CC(CC(C3)C1)C2	.	.	0	-3	.
CCCCOc1ccc(NC2=NC3(CCCCC3)N=C(N)N2)cc1	-1	-2	1	18	35*
Cc1sc2ncnc(N3CCCCC3)c2c1C	-2	-1	0	16	18
CCc1ccccc1OCCCCN1CCCCC1	2	-16	0	-27	89*
OC(COCc1cccs1)CN1CCN(c2cccc(C(F)(F)F)c2)CC1 (centres undefined)	0	-28	2	-19	50*
C=CCN1C2CCCC1CC(NC(=S)Nc1ccc(Cl)cc1)C2 (centres undefined)	0	-17	.	.	.
COc1ccc([N+](=O)[O-])cc1NC(=O)Nc1ccccc1	-1	-33	0	-26	37*
COc1ccccc1N1CCN(CCN(C(=O)c2ccc(F)cc2)c2ccccn2)CC1	-3	-35	1	-20	61*
CN1/C(=C/C=N/NC(=O)c2ccc([N+](=O)[O-])cc2)C(C)(C)c2ccccc21	1	-7	0	-17	37*
CCN(CC)S(=O)(=O)c1cc(NC(=O)C(C)N2CCN(c3ccccn3)CC2)ccc1C (centres undefined)	4	5	35*	-21	15
CC(=O)Nc1ccc(NC(=O)CN2C(=O)CC(c3ccco3)Sc3ccccc32)cc1 (centres undefined)	.	.	0	.	.
COc1ccccc1-c1ccc(SCC(=O)NCCc2ccccc2)nn1	-1	-7	-2	-2	48*
CC(=O)N1CCc2cc(Br)cc(S(=O)(=O)N3CCC(C(=O)Nc4ccc(C(C)C)cc4)CC3)c21	.	.	-2	16	.
COc1cc(NS(=O)(=O)c2ccc(-c3cc(C)no3)cc2)cc(OC)c1	.	.	0	5	.
Cc1nc2ccc(NC(=O)c3ccc(Cl)c([N+](=O)[O-])c3)cc2s1	-2	4	0	7	-15
CCOC(=O)C(C)n1cnc2c(nnn2-c2ccccc2)c1=O (centres undefined)	-2	-3	0	-2	-19
O=C1NC(=Nc2ccc(Cl)cc2)/C(=C/c2ccco2)S1	-1	-25	0	-22	59*
Cc1ccccc1CN1CCC(n2nccc2NC(=O)c2ccc3c(c2)OCO3)CC1	-9	-47	0	-1	-6
O=C1Cc2ccccc2Sc2cc(OCCCN3CCCCC3)ccc21	-7	-34	2	-31	-6
CCCN1CCN(CCCNC(=O)c2ccc3c(c2)sc2nc(-c4ccc(C)cc4)cn23)CC1	.	.	1	-8	.
Cc1cc(C)cc(NC(=O)C2CCN(c3cnccn3)CC2)c1	-8	-5	-1	-38	33*
COc1ccccc1N1CCN(CC(=O)Nc2ccc(C)c(F)c2)CC1	-4	-37	-1	0	-8
